Tg IFNy HTS – T. gondii growth inhibition with IFN-gamma, primary screen, cell-based; activity change, negative = inhibition, % (no concentration beside the values); Toxoplasma gondii growth in IFN-gamma-treated host cells; stronger effect = lower value; AID 1259416, 2018; actives 3.8% (n = 69,000); in the data active means activity change below about -70%, passing the limit was not always enough;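 further: host cells are HeLa cells infected with Toxoplasma gondii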
An asterisk follows results filed as active; i = inactive; ! = repeats disagree. The sample as a whole holds a higher share of hits than the screen did.

SMILES	Tg IFNy HTS
N#Cc1cccc(-c2ccc(C3[C@@H]4CN(C(=O)c5ccc6c(c5)OCO6)C[C@H]3N4)cc2)c1 (some centres not stated)	-74.8*!
CCc1c(C)nn(-c2nc(C)cc(C)n2)c1OC(=O)c1ccccc1	28.0
CCN1c2ccccc2-n2cccc2C12CCN(C(=O)Nc1cccc(Cl)c1C)CC2	-38.5
COCCn1ccnc1C1CC(=O)Nc2c1c(C1CC1)nn2C (configuration not stated)	-4.7
Cc1ccc(CNC(=O)c2ccc(-c3nc(CN4CCc5ccccc54)c(C)o3)cc2)cc1	72.2
CCc1ccc(S(=O)(=O)N2CCCn3nnc(CN4CCCCC4)c3C2)cc1	0.1
C1=CC2(CCN(Cc3cc4n(n3)CCNC4)CC2)c2ccccc21	4.7
Cc1nn(Cc2nc(-c3ccc(NC(=O)c4ccc(F)cc4)cc3)oc2C)c(C)c1C	111.5
O=C(CCC1CCCC1)N1CCc2c([nH]c3ccccc23)C1c1ccc(Cl)cc1 (configuration not stated)	-106.3*
COc1cc([C@@H]2c3cc4c(cc3[C@@H](O[C@@H]3O[C@@H]5CO[C@@H](C)O[C@H]5[C@H](O)[C@H]3O)[C@H]3COC(=O)[C@H]23)OCO4)cc(OC)c1O	-80.0*
Cc1nc(C(F)(F)F)ccc1C(=O)N1CCC(c2ccccc2)C1 (configuration not stated)	32.5
CN(C)CCC=C1c2ccccc2CCc2ccccc21	-74.8*!
CC(=O)NCC(=O)N1CCOCC2(CCC(Cn3cccn3)O2)C1 (configuration not stated)	-3.1
CCc1ccc(CNc2nc(-c3nnc(-c4ccccc4)o3)nc3ccccc23)cc1	257.7
CCOc1ccc(S(=O)(=O)NCCc2sc(-c3ccc(OC)c(OC)c3)nc2C)cc1	288.0
O=C(CCn1nnc2ccccc21)Nc1cnc2n1CCCC2	-37.2
O=C(CN1CCCC1)Nc1ccc(NC(=O)Nc2ccc(F)cc2)cc1	23.7
Cc1ccc(OCC(=O)NCCc2sc(-c3ccc(Cl)cc3)nc2C)cc1	-76.4*
COc1ccc(C(=O)N2c3cc4c(cc3C(C)=CC2(C)C)OCO4)cc1	-17.8
Cc1ccc(NC(=O)CN2CCN(Cc3ccccc3)CC2)cc1Cl	-24.2
CC(C)Cc1ccc(C(=O)C(C)N2CCN(c3ccc(C(F)(F)F)cn3)CC2)cc1 (configuration not stated)	-42.7
CC(=O)c1c[nH]c2ccc(C)cc2c1=O	12.5
Cc1ccc(-c2nnc(-c3nc(NCc4ccccc4F)c4ccccc4n3)o2)cc1	66.3
CC(=O)NCC(=O)NC1CC2(CCN(c3ncccn3)CC2)c2ccccc21 (configuration not stated)	-9.7
O=C(Cn1ncc2c(N3CCOCC3)ncnc21)NCc1ccc(C(F)(F)F)cc1	-35.0
SMILES	Tg IFNy HTS
Cc1onc(C(=O)N(C)C)c1-c1ccnc(=S)[nH]1	50.8
O=C(Cn1ncc2c(N3CCOCC3)ncnc21)N1CCOCC1	-37.9
NCC1CCC(C(=O)N2CCC(c3ccncc3)CC2)CC1 (configuration not stated)	-1.1
CCN1CC[C@@H]2Oc3ccccc3S(=O)(=O)N(CC3CC3)[C@@H]2CC1	2.5
CCCN1C(=O)CCc2cc(NS(=O)(=O)c3ccc(CC)cc3)ccc21	-81.6*
C=CCOCc1cncc2c1CCN(C(=O)c1ccncc1)C2	-14.5
CCO[C@H]1CO[C@@]2(CCCN(C(=O)CS(C)(=O)=O)C2)C1	44.7
COc1cccc(C)c1C(=O)N1CCOC(c2ccc(Cl)c(Cl)c2)C1 (configuration not stated)	-77.0*
CC(C)N(C[C@H]1[C@@H](c2ccccc2)[C@@H](CO)N1CC1CC1)C(=O)C1CCC1	3.7
C[C@@H]1CN([C@@H](C)CO)C(=O)c2cccc(NS(=O)(=O)c3ccc(F)cc3)c2O[C@H]1CN(C)Cc1ccc(Cl)c(Cl)c1	-64.0
Cc1cnc(SCCN2CCOCC2)nc1C1CCCN(C(=O)c2cc(=O)c3ccccc3o2)C1 (configuration not stated)	-15.9
O=C(NCc1ccncc1)c1cccc(COc2ccc3c(c2)CCC3)c1	9.8
COc1ccc(C(=O)N2CCc3c([nH]c4ccccc34)C2c2ccc(SC)cc2)cc1OC (configuration not stated)	i
O=c1c2cccnc2ncn1CCCN1CCN(c2cccc(Cl)c2)CC1	8.8
CCO[C@H]1COC[C@@H]1NC1CCC2(CCNCC2)CC1	1.2
O=C(Nc1csc(Cc2c(Cl)cccc2Cl)n1)NN1CCOCC1	-38.2
CC1CCCC(C)N1C(=S)NCCCN1CCOCC1 (configuration not stated)	-79.6*
CC(C)CNc1nc2c(cc1C(=O)NCC1CC1)CCN(c1ccncn1)CC2	-39.4
O=C(c1cc2sccc2[nH]1)N1CCC(Cn2cc(CCO)nn2)CC1	3.3
Cc1ccc(C(=O)N2CCn3cnc(COc4cccnc4)c3C2)cc1	-9.6
CCOc1ccc(CNS(=O)(=O)c2cc3c4c(c2)CCN4C(=O)CC3)cc1	35.7
CC(c1ccncc1)N(C)C(=O)Cc1ccc(O)c(Cl)c1 (configuration not stated)	-6.9
c1ccc(-c2cc(-c3c[nH]c4ccccc34)cc(-c3ccccc3)n2)cc1	-46.8
CC(=O)Nc1cccc(C(=O)N(Cc2ccsc2)CC2CCCO2)c1 (configuration not stated)	149.7
O=c1[nH]c2ccc(NCC#Cc3ccccc3)cc2[nH]1	-83.5*
SMILES	Tg IFNy HTS
CCn1c(CCNC(=O)Cc2c(F)cccc2Cl)nnc1SC	-2.7
Cc1nc(-c2ccc(Cl)cc2)sc1CCNC(=O)c1ccc(F)cc1	-47.0
O=C(OCc1ccccc1)N1CCOCCN(C(=O)OCc2ccccc2)CCOCC1	-15.0
CC(=O)O[C@H]1CC[C@H]2[C@@H]3CCc4cc(O)ccc4[C@H]3CC[C@]12C	-5.6
COCCN1CCn2cc(CNC(=O)C3CCC3)nc2C1	0.6
CCOC(=O)c1ccccc1NC(=O)COc1nc(C)nc2ccccc12	6.0
COc1ccc(Br)c(-c2nc(-c3ccc(C(F)(F)F)cn3)no2)c1	84.5
CCOc1ncccc1-c1ccc[nH]c1=O	-1.5
Cc1cnn(Cc2nc(-c3ccc(NC(=O)c4cccc(F)c4)cc3)oc2C)c1	-75.2*
COc1ccc(-c2nc(Nc3ccc(C)c(Cl)c3)c3ccccc3n2)cc1	-32.3
COc1cccc(S(=O)(=O)N[C@H]2CC[C@H](CC(=O)NC3Cc4ccccc4C3)O[C@@H]2CO)c1	-23.9
COc1ccc(C2c3[nH]c4ccccc4c3CCN2C(=O)c2ccc3c(c2)OCO3)cc1 (configuration not stated)	-80.9*
O=c1c2c3c(sc2ncn1CCCc1nc2ccccc2s1)CNCC3	17.0
CCCCOC(=O)c1ccc(NC(=O)CSc2nnnn2C2CCCCC2)cc1	13.3
CS(=O)(=O)N1CCC2(CC1)CC(NCc1cccs1)c1ccccc12 (configuration not stated)	-94.0*
C[C@@H]1CN([C@@H](C)CO)C(=O)Cc2cc(N(C)C)ccc2O[C@H]1CN(C)Cc1ccc(-c2ccccc2)cc1	68.7
COc1ccc(C2Sc3ccccc3N=C3c4ccccc4CCC32)cc1 (configuration not stated)	-65.4
Cc1noc(C)c1NC(=O)N1C[C@@H](O)COC[C@H]2O[C@@H](CC(=O)N[C@@H]3CCN(Cc4ccccc4)C3)CC[C@@H]21	4.8
COc1ccc(CNC(=O)CCC2N=C3c4ccccc4N=C(SCc4ccc(C)cc4)N3C2=O)cc1 (configuration not stated)	-10.6
Cc1cc(C(=O)N2CC[C@@H]3OCCN(C(C)C)[C@@H]3C2)n[nH]1	-0.5
Cc1cccc(-c2nnc(-c3nc(NCc4ccco4)c4ccccc4n3)o2)c1	-23.9

Source: PubChem
